The source made the active and inactive calls. Unless noted, the rule behind the calls is not given here.
Legend:
[1] = system: Wnt5a (protein binding on small-molecule microarray); experiment: small molecules binding Wnt5a protein – biophysical, small-molecule microarray, 635/667 nm fluorescence, primary screen (AID 1142); details: 635 nm fluorescence, higher = more signal;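 note: fluorescence read at 667 nm with signal to noise per printed feature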
[2] = ATP-based viability of Huh7 replicon cells – cell-based, CellTiter-Glo luminescence, basal, 48 h, cytotoxicity control for HCV replication inhibitor project, primary screen (AID 1143); details: higher = more signal, called active from +8 up or from −8 down;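 note: Huh7 hepatoma cells carrying a hepatitis C replication reporter with no stimulus; test concentration not given here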
[3] = Pseudomonas biofilm growth suppression – PAO1 strain, BacTiter-Glo luminescence, LB-PBS, primary screen (AID 1144); details: P. aeruginosa PAO1 biofilm, 12 h, higher = more signal
[4] = basal CRE-LacZ reporter activity in PC12 – cell-based, unstimulated, primary screen (AID 1145); details: no forskolin, luminescence, 4.5 h, higher = more signal, called active from +8 up or from −8 down
[5] = forskolin-driven CRE-LacZ activity in PC12 – cell-based, CRE-LacZ reporter, forskolin-stimulated, primary screen (AID 1146); details: luminescence, 4.5 h, higher = more signal, called active from +8 up or from −8 down;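 note: PC12 cells with 6xCRE LacZ reporter stimulated by forskolin 10 µM; beta-galactosidase reporter signal reflecting CREB driven transcription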
[6] = biological target: Streptavidin (Streptomyces avidinii) (UniProt P22629); experiment: compounds binding control protein streptavidin – biophysical, small-molecule microarray, 635/667 nm fluorescence, artefact control for SMM compound annotation, primary screen (AID 1147); details: higher = more signal;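 note: signal reflects streptavidin binding to arrayed compounds as a control protein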
[7] = probe aInhba binding on compound microarray – biochemical, small-molecule microarray, 635/667 nm fluorescence, primary screen (AID 1148); details: higher = more signal;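 note: score merges 667nm spot fluorescence with signal-to-noise for antibody binding to printed compounds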
Torsin-1A (Homo sapiens) [8] = biological target: Torsin-1A (Homo sapiens) (UniProt O14656); experiment: TOR1A wild-type binding on microarray – cell lysate, small-molecule microarray, lysate, 635/667 nm, primary screen (AID 1149); details: COS7 hTOR1A-WT lysate, 635 nm fluorescence, higher = more signal
Torsin-1A (Homo sapiens) [9] = biological target: Torsin-1A (Homo sapiens) (UniProt O14656); experiment: torsin A mutant lysate binding on microarrays – cell lysate, small-molecule microarray, COS7 lysate, 635/667 nm fluorescence, primary screen (AID 1150); details: COS7 hTOR1A mutant lysate, 635 nm fluorescence, higher = more signal;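 note: score pools 667 nm emission and signal to noise measuring lysate protein binding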
[10] = system: Sonic hedgehog protein (Shh); experiment: Sonic hedgehog microarray binding compounds – biochemical, small-molecule microarray, 635/667 nm fluorescence, primary screen (AID 1151); details: 635 nm fluorescence, higher = more signal;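 note: Shh protein binding to compounds spotted on small-molecule microarray slides; score combines spot fluorescence intensity with signal-to-noise across triplicate slides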

Sequence of Torsin-1A (Homo sapiens) (O14656 whole entry, looked up): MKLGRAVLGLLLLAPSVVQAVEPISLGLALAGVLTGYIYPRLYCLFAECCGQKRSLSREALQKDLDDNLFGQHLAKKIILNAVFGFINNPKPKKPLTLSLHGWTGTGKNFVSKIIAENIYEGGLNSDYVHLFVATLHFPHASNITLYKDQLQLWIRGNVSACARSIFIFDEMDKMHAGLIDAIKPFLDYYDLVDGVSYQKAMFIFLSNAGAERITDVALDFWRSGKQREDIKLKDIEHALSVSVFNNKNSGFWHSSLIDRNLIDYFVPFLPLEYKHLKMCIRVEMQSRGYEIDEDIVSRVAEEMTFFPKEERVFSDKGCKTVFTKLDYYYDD
Sequence of Streptavidin (Streptomyces avidinii) (P22629 whole entry, looked up): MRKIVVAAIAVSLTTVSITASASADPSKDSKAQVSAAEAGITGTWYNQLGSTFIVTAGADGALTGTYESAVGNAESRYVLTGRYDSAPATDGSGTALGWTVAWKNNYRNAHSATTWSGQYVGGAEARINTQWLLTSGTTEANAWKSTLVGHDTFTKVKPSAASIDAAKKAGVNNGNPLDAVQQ

SMILES	composite z-score [1]	z-score [2]	z-score [3]	z-score [4]	z-score [5]	composite z-score [6]	composite z-score [7]	composite z-score (Torsin-1A (Homo sapiens) [8])	composite z-score (Torsin-1A (Homo sapiens) [9])	composite z-score [10]
CCCCCCCCCCC(O)C1C=CC2C(=O)N(Cc3ccccc3)C(=O)C2N1n1cnnc1 (stereo not given)	0.418	-4.02 (inactive)	-0.0968 (inactive)	-0.0137 (inactive)	-0.728 (inactive)	0.744	0.437	0.0668	0.567	-0.778
COc1ccc(C#Cc2ccc3c(c2)[C@]2(C(=O)N3)[C@H](C(=O)NC[C@H](O)c3ccccc3)[C@H]3C(=O)O[C@H](c4ccccc4)[C@H](c4ccccc4)N3[C@@H]2c2ccccc2OCCO)cc1	0.0762	-5.79 (inactive)	-0.494 (inactive)	-0.463 (inactive)	-0.336 (inactive)	0.924	0.421	0.123	0.535	1.68
Cc1ccc(S[C@]2(C(=O)NCc3ccccc3)CC(=O)N(Cc3ccccc3)[C@@H]2c2ccc(CO)cc2)cc1	-0.202	-0.618 (inactive)	0.395 (inactive)	-0.735 (inactive)	-0.26 (inactive)	-0.926	-0.0719	-0.499	0.248	-0.242
CN1C(=O)C2C=CC(C(O)c3ccccn3)N(Nc3ccccc3)C2C1=O (stereo not given)	-0.0522	0.901 (inactive)	-0.652 (inactive)	0.0467 (inactive)	0.4 (inactive)	0.324	-0.0069	0.884	-0.179	0.207
COCCCNC(=O)[C@@]1(CCC(=O)OC(C)(C)C)N=C(c2ccc(OCCCO)cc2)O[C@H]1c1ccccc1CN=[N+]=[N-]	1.01	-0.0523 (inactive)	0.0993 (inactive)	-0.538 (inactive)	0.286 (inactive)	1.01	0.329	1.23	1.51	0.103
CCCCCN1CC=CC23O[C@@H]4/C=C\CCC(C)OC(=O)C4[C@H]2C(=O)N(CCCCCO)[C@@H]3C1=O (stereo not given in full)	-1.01	0.292 (inactive)	-1.35 (inactive)	-0.492 (inactive)	0.069 (inactive)	-1.33	-0.182	-0.798	0.815	-0.0084
O=C1C[C@@](C(=O)NC2CC2)(c2ccc([N+](=O)[O-])cc2)[C@@H](c2ccc(CO)cc2)N1CC12CC3CC(CC(C3)C1)C2	0.382	-4.42 (inactive)	-0.752 (inactive)	-0.529 (inactive)	-1.12 (inactive)	0.465	-0.0736	0.477	-0.176	0.777
CN1C(=O)C2C(C1=O)C1C=C(CCCO)C2C(c2cccs2)N1C (stereo not given)	0.0691	-0.273 (inactive)	0.0748 (inactive)	0.236 (inactive)	0.289 (inactive)	-0.96	0.141	-0.381	-0.332	-0.11
O=C1[C@]2(CO)C=C(Br)[C@@H](C[C@@H]2c2ccccc2)[C@@]12CO2	-0.165	-0.296 (inactive)	-0.547 (inactive)	1.12 (inactive)	3.94 (inactive)	1.26	-0.237	-0.619	0.0294	0.344
CCCCCN1CC=CC23O[C@@H]4C=CCOC(=O)[C@@H]4[C@H]2C(=O)N(CCCO)[C@@H]3C1=O (stereo not given in full)	-0.465	-2.93 (inactive)	-1.87 (inactive)	-1.85 (inactive)	-0.771 (inactive)	-0.866	-0.208	2.03	2.31	1.25
O=C1O[C@@H](c2ccccc2)[C@@H](c2ccccc2)N2[C@@H](c3ccc(O)cc3)[C@]3(C(=O)Nc4ccc(C#CC5=CCCCC5)cc43)[C@@H](C(=O)O)[C@H]12	0.942	-2.52 (inactive)	-2.85 (inactive)	-0.0515 (inactive)	-1.12 (inactive)	1.75	0.198	0.198	0.637	0.146
N#Cc1ccc(NN2C(C(O)c3ccc([N+](=O)[O-])cc3)C=CC3C(=O)N(c4ccccc4)C(=O)C32)cc1 (stereo not given)	0.72	0.845 (inactive)	-0.245 (inactive)	-0.525 (inactive)	0.516 (inactive)	0.323	0.137	-0.169	0.303	-0.261
COCCOC(=O)N1C(=O)[C@@]2(c3cc(C#CCC(C(=O)OC)C(=O)OC)ccc31)[C@H](c1ccccc1OCCO)N1[C@H](c3ccccc3)[C@H](c3ccccc3)OC(=O)[C@H]1[C@@H]2C(N)=O	0.53	-3.11 (inactive)	0.451 (inactive)	1.16 (inactive)	2.17 (inactive)	0.0558	0.137	0.402	0.689	1.52
C=C[C@@H](COC(C)=O)N(Cc1ccccc1[N+](=O)[O-])S(=O)(=O)c1ccc(Br)cc1	0.521	-4.76 (inactive)	-1.65 (inactive)	-0.0108 (inactive)	-1.41 (inactive)	1.16	-0.104	0.55	1.58	1.97
C[C@H]1NC(=O)[C@H](Cc2ccccc2)NC(=O)[C@@]23C(=O)N[C@@H](Cc4ccccc4)C2[C@H](C)[C@@]2(C)O[C@H]2C3/C=C/C/C=C\CNC1=O (stereo not given in full)	-0.182	-0.679 (inactive)	0.615 (inactive)	2.67 (inactive)	-0.522 (inactive)	-0.496	-0.179	-0.477	-0.402	0.249
COc1ccc(CCNC(=O)[C@@H]2c3ccccc3C(=O)N(Cc3ccc(OC(F)(F)F)cc3)[C@H]2c2ccc(CO)cc2)cc1	0.446	-2.71 (inactive)	-0.676 (inactive)	-0.475 (inactive)	-0.206 (inactive)	-0.0886	-0.0465	-0.271	0.366	-0.144
C=CCOC(=O)[C@@H]1[C@H]2C(=O)O[C@H](c3ccccc3)[C@H](c3ccccc3)N2[C@H](c2ccc(OCCOC(=O)[C@@H]3C[C@@H]4C(=O)NCC(=O)N4[C@@H]3c3cccc(OCCO)c3)cc2)[C@@]12C(=O)Nc1ccc(I)cc12	1.02	0.0025 (inactive)	-0.0754 (inactive)	-0.545 (inactive)	-0.844 (inactive)	-0.0506	0.458	1.56	1.17	2.1
CC=CC(O)C1C=CC2C(=O)N(c3ccccc3)C(=O)C2N1Nc1ccc(C(C)C)cc1 (stereo not given)	0.288	0.0547 (inactive)	-0.302 (inactive)	0.0501 (inactive)	0.133 (inactive)	1.24	0.143	-0.173	0.55	-0.0469
COc1ccc([Si](C)(C)[C@@H]2[C@@H](CCn3cc([C@H](O)c4ccccc4)nn3)O[C@]3(C(=O)N(Cc4ccc(N5C(=O)c6cccc7cccc5c67)cc4)c4ccccc43)[C@H]2C)cc1	-0.179	-4.7 (inactive)	0.364 (inactive)	1.22 (inactive)	-1.68 (inactive)	-0.378	-0.0762	-0.0204	-0.169	-0.0774
Cc1cc(C)c(C(O)C2C=CC3C(=O)N(c4ccccc4)C(=O)C3N2Nc2ccc(C#N)cc2)c(C)c1 (stereo not given)	0.461	0.287 (inactive)	-1.36 (inactive)	0.246 (inactive)	1.19 (inactive)	2	0.427	0.221	1.51	-0.438
COC(=O)C[C@@H]1C[C@H](C)[C@]2(O1)C(=O)N(Cc1ccccc1)c1ccc(NC(C)=O)cc12	0.739	-0.578 (inactive)	0.347 (inactive)	3.56 (inactive)	-0.47 (inactive)	-0.101	-0.128	0.0771	0.362	0.034
COC(=O)c1ccc(C23CC2(C(NP(=O)(c2ccccc2)c2ccccc2)c2ccccc2)C3)cc1 (stereo not given)	0.211	-2.07 (inactive)	0.523 (inactive)	-1.14 (inactive)	-0.0812 (inactive)	1.7	0.178	0.862	1.64	-0.803

Source: PubChem BioAssay
